Measured values from PubChem BioAssay (NCI).
Several values for one entry are separate records, joined by “and”; a condition that tells them apart may be missing. Equal values may be shown once. This is part of a sample that, as a whole, favours compounds with a hit. Of some 83,000 tested, about 20% had one in any assay.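 Testing used 96-well plates and a 48-hour single-concentration exposure. Example: -40 means 40% of the starting cells died.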 Activity calls are given as the source filed them. Rule for the calls: active = growth percent below 10; inactive = the rest.

tested on: MDA-MB-468 breast; assay: NCI-60 one-dose screen, 48 h (100 = growth as untreated, 0 = no growth, -100 = all killed); settings: 10 µM unless noted

Structure (SMILES) | growth
CCCc1cc(=O)oc2c(C(=O)CC(C)C)c(O)c(CC=C(C)C)c(O)c12 | 1.81% (active)
Cc1ccc2c(n1)C(=O)C(Cl)=C(Nc1ccc(C(C)C)cc1)C2=O | -44.8% (active)
CCOC(=O)C1=C(C)NC(=S)NC1c1ccccc1 (stereo not given) | 98.3% (inactive)
Cc1nc2cc(Nc3nc(Nc4ccc(F)cc4)nc(N4CCN(C)CC4)n3)ccc2n1Cc1ccccc1 | -32.7% (active)
CNC(=O)c1cc(Oc2ccc3nc(NC(=O)Nc4cc(C(F)(F)F)cc(C(F)(F)F)c4)sc3c2)ccn1 | -31.1% (active)
CC1C(=O)c2ccccc2CC1C(=O)O (stereo not given) | 118% (inactive)
COc1cc(-c2nc(-c3nc4cc(C(=O)c5ccccc5)ccc4[nH]3)cc3c2[nH]c2ccccc23)cc(OC)c1OC | 93% (inactive)
Cn1cc(-c2ccc3c(c2)ncn3-c2ccc(CC(=O)Nc3cc(C(C)(C)C)on3)cc2)cn1 | 35.5% (inactive)
COC[C@]12CC[C@@H](C)[C@H](C)[C@H]1C1=CC[C@@H]3[C@@]4(C)CCCNC(C)(C)[C@@H]4CC[C@@]3(C)[C@]1(C)CC2 | -6.6% (active)
CC(C)c1nc2ccccc2n1CC(=O)N/N=C/c1cccc(O)c1 | 98.4% (inactive)
S=C1SCN(Cc2cccs2)CN1Cc1cccs1 | 40.4% (inactive)
C#CCn1cc(/C=N/Nc2nc(-c3ccc(Br)cc3)cs2)c2ccccc21 | 105% (inactive)
COc1ccc(C2(Cl)c3ccccc3N(c3ccccc3)c3ccccc32)cc1 | -32.7% (active)
CS(=O)(=O)N1CCN(Cc2cc3nc(-c4cccc5[nH]ncc45)nc(N4CCOCC4)c3s2)CC1 (tested in a mixture with another compound) | -47.9% (active)
COc1cc(Cl)cc(-c2nn(C(=O)NCCN3CCOCC3)cc2-c2ccncc2)c1 | 27.6% (inactive)
Cc1c(C)c(N2C(=O)C=CC2=O)c(C)c(C)c1N1C(=O)C=CC1=O | 96.5% (inactive)
N#Cc1c(N2CCNCC2)nc2sc3cc(Cl)c(Cl)cc3n2c1=N | 90.2% (inactive)
C/C(=C(/c1ccc(O)cc1)c1ccc(OCCN2CCCCCC2)cc1)c1ccccc1 | 31.8% (inactive)
c1ccc(-c2cc(-c3cc(-c4ccccc4)on3)no2)cc1 | 84.9% (inactive)
CCOc1ccc(C2N(c3cc(OC)c(OC)c(OC)c3)C(=O)C2(F)F)cc1 (stereo not given) | 34.9% (inactive)

Structure (SMILES) | growth
CC(=O)Oc1ccccc1C(=O)Nc1ccc(C(=O)/C=C/c2cccs2)cc1 | 109% (inactive)
CCN(C(=O)N1CCN(c2cc3c(cc2F)c(=O)c(C(=O)O)cn3C2CC2)CC1)c1nc(-c2ccccc2)cs1 | 13% (inactive)
CCOC(=O)C1=C(C)NC(=O)NC1c1c(Cl)n(-c2ccccc2)c2ccccc12 (stereo not given) | 58.3% (inactive)
O=[N+]([O-])c1ccc(C2CC(c3ccccc3)=Nc3ccccc3S2)cc1 (stereo not given) | 77.7% (inactive)
O=C1C=CC(=O)N1c1ccccc1N1C(=O)C=CC1=O | 104% (inactive)
O=C(Nc1ncc(Cc2cccc(C(F)(F)F)c2)s1)c1ccc2c(c1)OCCO2 | 15.6% (inactive)
N#Cc1nnn(-c2ccc(S(N)(=O)=O)cc2)c1NCC(=O)c1ccccc1 | 96.7% (inactive)
COc1cc(/C=C/C(=O)/C=C/c2cc3ccc(Cl)cc3[nH]c2=O)ccc1O | 98.4% (inactive)
Cc1cc(N/N=C/c2nc(-c3ccc(Cl)cc3)oc2C)c2cc(Cl)ccc2n1 | -47.4% (active)
CCc1ccc(Oc2c(-c3ccc(OCCc4cccc(C(F)(F)F)c4)cc3O)n[nH]c2C(F)(F)F)cc1 | 22.5% (inactive)
CCCO/N=C/c1ccccn1 | 115% (inactive) and 120% (inactive)
O=c1c2c(=NCCN3CCCC3)cc3c(=O)n(CCCN4CCOCC4)c(=O)c4c(-c5ccc(CN6CCCC6)cc5)cc(c(O)n1CCCN1CCOCC1)c2c4-3 | -58.1% (active)
CCOC(=O)c1[nH]c2c(c1C)-c1[nH]c(=O)c(S(=O)(=O)c3ccccc3)cc1SC2 | 23.9% [100 µM] (inactive)
Cc1cccc(Cc2cnc(NC(=O)CCCOc3ccc(Cl)cc3)s2)c1 | 3.77% (active)
Clc1cccc(/C=N/Nc2nc(N/N=C/c3cccc(Cl)c3)nc(N3CCOCC3)n2)c1 | 30.8% (inactive)
COc1ccc(C(O)c2cc3c(N)c(C(=O)Nc4cccc(Cl)c4C)sc3nc2C)cc1 (stereo not given) | 8.74% (active)
C=CC(=O)NCc1ccc(Nc2nccc(-c3ccc(N4CCCC4)c(C#N)c3)n2)cc1 | 15.7% (inactive)
O=c1c2cccc3c(Nc4c(F)cccc4F)ccc(c32)c2nc3ccccc3n12 | -33.5% (active)
COc1ccc(-c2nc(Nc3cc(C)[nH]n3)c3ccccc3n2)cc1 | 47.3% (inactive)
O=C1/C(=C\c2cn(C(=O)c3ccc(Cl)cc3)c3ccccc23)c2ccccc2N1c1c(Cl)cccc1Cl | 97.7% (inactive)
